Records with an inconclusive call do not appear. Calls of active or inactive are those of the source. Unless noted, calls come from the whole dose curve; as a rule, active = well fitted curve in the direction sought with a large enough effect; inconclusive = small, poorly fitted or top-dose-only effect, or another doubt; inactive = no such curve, though single readings can be large; an effect the other way counts as inactive or inconclusive.

A short description of assay [1]: S16 Schwann cell PMP22 intronic element firefly luciferase assay (AID 624032). Note: nearly all actives have a fitted effect of over 30% in size. In short, it runs like this: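 Rat S16 Schwann cells stably carrying firefly luciferase driven by a PMP22 intronic element, in 10% FBS, treated 24 h at 37 C. ONE-Glo luminescence normalized to PTC124 control and DMSO (0%); curves classed by r2, magnitude and activity.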
Assay [2] is described as follows: S16 Schwann cell PMP22 intronic element beta-lactamase assay (AID 624044; calls by dose curve; note: nearly all actives have a fitted effect of over 15% in size). An outline of the steps:
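Beta-lactamase reporter under a PMP22 intronic regulatory element in stable S16 rat Schwann cells; 24 h compound exposure. 460 nm blue signal normalized between DMSO (0%) and potassium clavulanate, with 535 nm FRET tracking viability; curves classed by r2 and response.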

A further assay relates to ATS95. Put plainly: qHTS profiling for inhibitors of Plasmodium falciparum proliferation (AID 504749). Note: nearly all actives have a fitted effect of over 60% in size. Note: potency is the fitted concentration of half-maximal effect. Particulars: P. falciparum in erythrocytes, SYBR Green DNA, 72 h; series mostly up to 12.8 µM. An outline of the steps: (§1)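 SYBR Green fluorescence (ex 485 nm, em 535 nm) reports parasite DNA after 72 h compound exposure of infected red cells at 0.3% parasitemia, 2.5% hematocrit; signal normalized to 0.29 uM artemisinin and vehicle wells.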

For another assay, the system named is CP201. Described as above. Particulars: P. falciparum in erythrocytes, SYBR Green DNA, 72 h; series mostly up to 12.8 µM. In short, it runs like this: as §1
In another assay the test system is CP237. The assay is described as above. Particulars: P. falciparum in erythrocytes, SYBR Green DNA, 72 h; series mostly up to 12.8 µM. An outline of the steps:
as §1

In another assay the test system is CP247. The assay is described as above. Particulars: P. falciparum in erythrocytes, SYBR Green DNA, 72 h; series mostly up to 12.8 µM. In short, it runs like this:
as §1

Another assay relates to CP260. The assay is described as above. Particulars: P. falciparum in erythrocytes, SYBR Green DNA, 72 h; series mostly up to 12.8 µM. In short, it runs like this: as §1
A further assay concerns CP262. The description is as above. Particulars: P. falciparum in erythrocytes, SYBR Green DNA, 72 h; series mostly up to 12.8 µM. An outline of the steps:
as §1

The next assay concerns CP265. Described as above. Particulars: P. falciparum in erythrocytes, SYBR Green DNA, 72 h; series mostly up to 12.8 µM. An outline of the steps: as §1
The test system of the next assay is CP269. Described as above. Particulars: P. falciparum in erythrocytes, SYBR Green DNA, 72 h; series mostly up to 12.8 µM. In short, it runs like this: as §1
A further assay relates to CP291. Described as above. Particulars: P. falciparum in erythrocytes, SYBR Green DNA, 72 h; series mostly up to 12.8 µM. An outline of the steps:
as §1

The test system of a further assay is CP305. The description is as above. Particulars: P. falciparum in erythrocytes, SYBR Green DNA, 72 h; series mostly up to 12.8 µM. An outline of the steps: as §1
Another assay concerns CP325. The description is as above. Particulars: P. falciparum in erythrocytes, SYBR Green DNA, 72 h; series mostly up to 12.8 µM. In short, it runs like this: as §1
A further assay has as its system CP329. The assay is described as above. Particulars: P. falciparum in erythrocytes, SYBR Green DNA, 72 h; series mostly up to 12.8 µM. In short, it runs like this: as §1
A further assay relates to DIV14. Described as above. Particulars: P. falciparum in erythrocytes, SYBR Green DNA, 72 h; series mostly up to 12.8 µM. In short, it runs like this:
as §1

Another assay concerns DIV30. The description is as above. Particulars: P. falciparum in erythrocytes, SYBR Green DNA, 72 h; series mostly up to 12.8 µM. In short, it runs like this: as §1
A further assay has as its system ICS. Described as above. Particulars: P. falciparum in erythrocytes, SYBR Green DNA, 72 h; series mostly up to 12.8 µM. An outline of the steps:
as §1

For the next assay, the system named is P94_40. The description is as above. Particulars: P. falciparum in erythrocytes, SYBR Green DNA, 72 h; series mostly up to 12.8 µM. In short, it runs like this: as §1
A further assay concerns TAB165. The description is as above. Particulars: P. falciparum in erythrocytes, SYBR Green DNA, 72 h; series mostly up to 12.8 µM. In short, it runs like this: as §1
Assay [3] has as its target Luciferin 4-monooxygenase (Photinus pyralis) (UniProt P08659). Description: Biochemical firefly luciferase enzyme assay for NPC (AID 624030).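 Note: purified P. pyralis luciferase at 10 nM with luciferin and ATP substrate; nearly all actives have a fitted effect of over 70% in size.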 In short, it runs like this:
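Purified P. pyralis luciferase at 10 nM in 50 mM Tris Acetate (final), luminescence read within 5 minutes of enzyme addition to compounds. Activity normalised to PTC124 versus DMSO; concentration-response curves classed by r2, magnitude and activity.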

Luciferin 4-monooxygenase (Photinus pyralis), sequence (P08659 whole entry, looked up): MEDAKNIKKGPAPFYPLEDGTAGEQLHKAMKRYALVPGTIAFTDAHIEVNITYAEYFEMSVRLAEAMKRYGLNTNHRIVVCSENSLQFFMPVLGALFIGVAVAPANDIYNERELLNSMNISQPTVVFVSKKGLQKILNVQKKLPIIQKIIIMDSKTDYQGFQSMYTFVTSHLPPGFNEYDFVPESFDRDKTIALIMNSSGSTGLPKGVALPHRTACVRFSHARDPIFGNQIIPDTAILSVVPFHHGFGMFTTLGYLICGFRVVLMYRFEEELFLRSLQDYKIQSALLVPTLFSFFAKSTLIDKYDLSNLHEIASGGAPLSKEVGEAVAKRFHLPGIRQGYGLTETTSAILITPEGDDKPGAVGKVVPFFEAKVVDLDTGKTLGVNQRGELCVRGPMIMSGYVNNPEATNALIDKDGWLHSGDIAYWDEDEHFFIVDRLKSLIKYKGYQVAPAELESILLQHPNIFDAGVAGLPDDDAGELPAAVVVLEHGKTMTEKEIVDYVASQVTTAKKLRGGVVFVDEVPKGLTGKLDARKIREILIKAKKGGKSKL

As for `NC[C@@H]1O[C@H](O[C@@H]2[C@H](O[C@@H]3O[C@H](CO)[C@@H](O)[C@@H]3O)[C@@H](O)[C@@H](N)C[C@H]2N)[C@@H](N)[C@H](O)[C@@H]1O`, the Potency entry (in assay [1]; in assay [2]; in the assay on ATS95; in the assay with CP201; in the assay with CP237; in the assay with CP247) was “inactive” throughout. In addition, the Potency entry with CP260, in the assay on CP262, in the assay with CP265, in the assay with CP269, in the assay with CP291 and in the assay with CP305 was “inactive” throughout. Besides, the Potency result in the assay with CP325, in the assay on CP329, with DIV14, with DIV30, with ICS and in the assay on P94_40 was “inactive” in each case. The Potency entry in the assay with TAB165 is “inactive”.

With `CN(C)CCOC(=O)[C@@H](c1ccccc1)C1(O)CCCC1`, the Potency result (in assay [3]; in assay [1]; in assay [2]; in the assay with ATS95; in the assay with CP201; in the assay with CP262) was “inactive” each time. For the same compound, the Potency result with CP265, in the assay with CP269, with CP291, with CP305, in the assay with CP325 and with CP329 was “inactive” each time. Besides, the Potency result in the assay with DIV14, in the assay on DIV30, in the assay with ICS, in the assay with P94_40 and in the assay on TAB165 was “inactive” each time. Also, the Potency in the assay with CP237 is 8.91 µM (active).

With `NCc1ccccc1CC(=O)N[C@@H]1C(=O)N2C(C(=O)O)=C(CSc3nnnn3CC(=O)O)CS[C@@H]12`, the Potency result (in assay [3]; in assay [1]; in [2]; with ATS95; in the assay with CP201; in the assay on CP237) was “inactive” throughout. Also, the Potency result with CP247, with CP260, with CP262, with CP265, in the assay with CP269 and in the assay with CP291 was “inactive” throughout. The Potency entry in the assay on CP305, with CP325, in the assay with CP329, in the assay with DIV14, with ICS and in the assay on P94_40 was “inactive” throughout. Also, the Potency entry with TAB165 was “inactive”.

As to `O=C1O[C@@H]([C@@H](O)CO)[C@@H](O)[C@H]1O`, the Potency result (in assay [1]; in assay [2]; in the assay on ATS95; with CP201; in the assay with CP237; in the assay on CP247) was “inactive” in each case. The Potency entry in the assay on CP260, in the assay with CP262, in the assay with CP265, in the assay on CP269, in the assay on CP291 and in the assay on CP305 was “inactive” throughout. Moreover, the Potency entry with CP325, with CP329, with DIV14, in the assay on DIV30, in the assay with ICS and in the assay on P94_40 was “inactive” in each case. The Potency result with TAB165 is “inactive”.

As to `CC[C@H](Cc1c(I)cc(I)c(N)c1I)C(=O)O`, the Potency entry (in [3]; in assay [2]; in the assay with ATS95; with CP201; with CP237; in the assay with CP247) was “inactive” each time. For the same compound, the Potency result in the assay with CP260, in the assay with CP262, in the assay with CP265, with CP269, with CP291 and in the assay with CP305 was “inactive” throughout. Moreover, the Potency entry in the assay on CP325, in the assay on CP329, with DIV14, in the assay with DIV30, in the assay with ICS and in the assay on P94_40 was “inactive” each time. Further, the Potency entry in the assay on TAB165 was “inactive”.

With `CC(C)(C)NC[C@H](O)COc1cccc2c1C[C@@H](O)[C@@H](O)C2`, the Potency entry (in [3]; in assay [1]; in assay [2]; in the assay on ATS95; with CP201; in the assay on CP237) was “inactive” in each case. Besides, the Potency result in the assay on CP247, in the assay with CP260, in the assay on CP262, in the assay on CP265, in the assay with CP269 and in the assay on CP291 was “inactive” throughout. Also, the Potency entry with CP305, in the assay with CP325, with CP329, in the assay on DIV14, in the assay on DIV30 and with ICS was “inactive” throughout. The Potency result in the assay with P94_40 and in the assay on TAB165 was “inactive” throughout.

For the origin of these results see PubChem BioAssay (NCATS).
